Out of some 390,000 compounds screened, about 4,000 (1%) were called active. Inconclusive results (about 4%) are left out. For the sample, actives were picked, then their nearest neighbours and some compounds at random. Unmarked numbers belong to inactive results. Calls come from the whole dose curve; as a rule, active = well fitted inhibition curve with a large enough effect; inconclusive = small, poorly fitted or top-dose-only effect; inactive = no such curve, though single readings can be large or run the other way.
The molecules below were run against Thioredoxin reductase 1, cytoplasmic (Rattus norvegicus) (UniProt O89049) (assay: qHTS Assay for Inhibitors of Mammalian Selenoprotein Thioredoxin Reductase 1 (TrxR1): qHTS). Details: recombinant rTrxR1, NADPH fluorescence consumption, selenite substrate; series mostly up to 114 µM; activity change, negative = inhibition: at the top concentration.
Description: The selenoprotein thioredoxin reductase (TrxR; EC 1.8.1.9) is a FAD containing homodimeric pyridine nucleotide-disulfide oxidoreductase with many cellular roles. Together with NADPH and its prime substrate thioredoxin (Trx), the enzyme forms the core of the Trx system. The mammalian Trx system exerts a wide spectrum of functions including redox regulation, antioxidant defense, regulation of transcription factors as well as support of cell growth and replication. Many of these functions involve the reduction of Trx, which may subsequently reduce a number of different substrates including ribonucleotide reductase, peroxiredoxins or NFkB. Mammalian TrxR itself also has a broad substrate specificity, reducing both protein and non-protein substrates, including low molecular weight compounds such as dehydroascorbate, lipoic acid, ubiquinone, and juglone. In addition, several drugs in clinical use for anticancer treatment are indeed known to target TrxR1.
This BioAssay is a validation of an NADPH fluorescence-based, dual-purpose qHTS rTrxR1 assay designed to find potential inhibitors and substrates of rTrxR1. For this particular BioAssay, actives are potential inhibitors. See related BioAssay for substrate data deposition.
NIH Molecular Libraries Probe Production Network [MLPCN]
NIH Chemical Genomics Center [NCGC]
Assay Provider: Elias Arner, Karolinska Institute
Assay protocol: 2 uL of reagents (buffer in column 4 as negative control and 90 nM rTrxR1 in columns 1-3 and 5-48) were dispensed into Greiner black solid-bottom 1,536-well assay plates, followed by 1 uL of NADPH (400 uM final concentration) to each well. The plates were centrifuged at 1000 rpm for 15 seconds and subsequently incubated for 5 min at room temperature (~22 deg C) to allow for rTrxR1 reduction. Compounds (23 nL) were then transferred via Kalypsys pin tool equipped with 1536-pin array (10 nL slotted pins, V&P Scientific, San Diego, CA). In addition, a duplicate 2-fold serial dilution of the control compounds auranofin, a known gold-based TrxR1 inhibitor, and juglone (5-hydroxy-1,4-naphthoquinone), a natural TrxR1 substrate, were pin-transferred to columns 2 and 3, respectively. After incubation for 15 min at room temperature (~22 deg C), 1 uL of selenite (400 uM final concentration) were dispensed to each well. The plate was immediately transferred to a ViewLux high-throughput CCD imager (PerkinElmer), wherein kinetic measurements of NADPH fluorescence (Ex 340 nm, Em 450 nm) were acquired (8 minute kinetic read, see Table 1). Read 1 was utilized to assess the capacity of a compound to serve as an rTrxR1 substrate, i.e. a decrease in NADPH fluorescence compared to the no-compound background is an indication of a substrate behavior for that particular compound. For inhibitory activity of a compound, delta values, computed as the difference in fluorescence intensity between the first and last reads of an 8-minute time kinetic window, were used. All reagents were diluted in an assay buffer consisting of 50 mM Tris-HCl, pH 7.5, 2 mM EDTA, and 0.01% Tween-20.
Throughout the screen, reagent bottle and all liquid lines were made light-tight to minimize reagent degradation. All screening operations were performed on a fully integrated robotic system (Kalypsys, San Diego, CA) containing one RX-130 and two RX-90 anthropomorphic robotic arms (Staubli, Duncan, SC). Library plates were screened starting from the lowest and proceeding to the highest concentration, and a 'double-pinning' step of the highest concentration was required to access higher concentrations of compounds. Vehicle-only plates, with DMSO being pin-transferred to the columns 5-48, were inserted uniformly at the beginning and the end of each library in order to monitor and record any shifts in the background, which can be affected by reagent dispensers or loss in enzyme activity over time. […]
% is set by controls: 0 for no effect and ±100 for the full control effect; potency is the fitted concentration of half-maximal effect.
Note: nearly all actives have a fitted effect of over 65% in size.

Thioredoxin reductase 1, cytoplasmic (Rattus norvegicus), sequence (O89049 whole entry, looked up): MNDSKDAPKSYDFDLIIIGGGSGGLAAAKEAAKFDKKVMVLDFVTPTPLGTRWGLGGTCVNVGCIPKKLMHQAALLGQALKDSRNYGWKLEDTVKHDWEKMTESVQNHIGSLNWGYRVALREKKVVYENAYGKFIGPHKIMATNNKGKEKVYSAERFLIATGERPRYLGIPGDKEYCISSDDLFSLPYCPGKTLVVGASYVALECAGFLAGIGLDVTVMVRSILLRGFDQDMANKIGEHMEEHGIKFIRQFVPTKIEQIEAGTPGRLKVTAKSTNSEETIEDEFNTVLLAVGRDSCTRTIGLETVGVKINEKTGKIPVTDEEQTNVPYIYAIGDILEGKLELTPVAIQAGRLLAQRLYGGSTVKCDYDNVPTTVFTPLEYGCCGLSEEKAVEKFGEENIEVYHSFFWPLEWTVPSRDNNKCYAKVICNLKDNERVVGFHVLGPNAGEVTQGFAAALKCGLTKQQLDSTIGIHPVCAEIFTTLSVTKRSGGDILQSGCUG

| SMILES | activity change, negative = inhibition | Potency |
| --- | --- | --- |
| O=C(OCc1ccccc1F)c1ccc2c(c1)OCCO2 | 16.1% |  |
| Cc1ccc(/C([O-])=C(/C(=S)NCc2ccco2)[n+]2ccccc2)cc1[N+](=O)[O-] |  | 56.2 µM (active) |
| CCOC(=O)c1ccccc1NC(=O)c1nn(-c2ccc(OC)c(Cl)c2)c(=O)c2c1c1ccccc1n2C | 15.4% |  |
| COc1ccc([N+](=O)[O-])cc1NC(=O)COC(=O)/C=C/c1ccco1 | 4.25% |  |
| CC(C)c1ccc(S(=O)(=O)Nc2ccc(O)c(Sc3nc4ccccc4s3)c2)cc1 |  | inactive |
| COc1ccc(Br)cc1C1C2C=CCC(C)C2C(=O)N1Cc1ccccc1 (stereo not drawn) |  | 22.4 µM (active) |
| O=C(NCc1ccccn1)[C@]1(C(F)(F)F)C[C@H](CCc2ccccc2)CCCO1 | 6.98% |  |
| O=C(Cn1ncc2c3ccccc3n(Cc3ccccc3)c2c1=O)NC1CCCCCC1 | 4.59% |  |
| CSc1ncc(Cl)c(C(=O)Nc2ccc(S(=O)(=O)N3CCCC(C)C3)cc2)n1 (stereo not drawn) | 20.8% |  |
| COc1ccc(-c2nc(C)c(CCNC(=O)c3ccc(C(F)(F)F)cc3)s2)cc1OC | 14.7% [at 57.1 µM] |  |
| Cc1ccc(-c2nc(Cn3c(=O)cc(-c4ccccc4)c4c(C)nn(C)c43)c(C)o2)cc1 | 16.5% [at 57.1 µM] |  |
| CC1CCN(S(=O)(=O)c2ccc3c(c2)N(CC(=O)NCCc2ccccc2)C(=O)CO3)CC1 |  | inactive |
| CSc1ccccc1NC(=O)CCS(=O)(=O)c1nc(-c2cccs2)cc(C(F)(F)F)n1 |  | 14.1 µM (active) |
| O=C(Nc1ccccc1Cl)N1CCC(CN2CCCC2)CC1 | -6.79% |  |
| Cc1cccc(-n2ncc(C(=O)N3CCC(C)CC3)c2C2CCN(C(=O)OC(C)(C)C)CC2)c1 | 29.8% |  |
| ClC/C=C/C[n+]1ccccc1Cl | -29.2% |  |
| COc1ccccc1/C=C/C(=O)NC(=S)N1CCOCC1 | 18.3% [at 57.1 µM] |  |
| Cc1ccc2oc(C(=O)Nc3ccc(S(=O)(=O)N4CCCCCC4)cc3)cc(=O)c2c1 | 24.7% |  |
| CCOC(=O)c1scc(-c2ccc(C)cc2)c1S(=O)(=O)Nc1cc(C)ccc1C | 18.8% [at 57.1 µM] |  |
| NC(=O)C1CCN(C(=O)c2ccc(F)c(S(=O)(=O)N3CCOCC3)c2)CC1 | 14.1% |  |
| CC1CC2C3CCC4=CC(=O)C=C[C@]4(C)[C@@]3(F)[C@@H](O)C[C@]2(C)[C@@]1(O)C(=O)CO (stereo partly drawn) | -3.45% [at 57.1 µM] |  |
| Cc1cc2c(cc3c(SCc4nc(-c5ccccc5)oc4C)nnc(C)n32)o1 | 6.82% |  |
| Cc1ccc(SC(=O)COc2ccc(C)c(C)c2)cc1 |  | 8.91 µM (active) |
| Cc1ccc(C)c(Cn2c(C)c(CNCc3ccc(F)cc3)c(C(=O)O)c2C)c1 | 20.8% |  |

| SMILES | activity change, negative = inhibition | Potency |
| --- | --- | --- |
| CCn1cc(CN2CCC(n3nccc3NC(=O)CCCc3ccccc3)CC2)c(C)n1 | 18.4% |  |
| Cc1ccc(CNC(=O)CCNS(=O)(=O)c2ccc3c(c2)oc(=O)n3C)cc1 | 5.75% |  |
| Fc1ccc(CSc2nc(NCc3ccccc3)c3ccccc3n2)cc1 | 17.9% [at 57.1 µM] |  |
| O=C(CSc1ccc(-c2cccs2)nn1)Nc1ccccc1F | 45.6% [at 57.1 µM] |  |
| Cc1ccccc1-c1nc(CS(=O)(=O)CC(=O)Nc2cc(Cl)cc(Cl)c2)c(C)o1 | 6.11% |  |
| CCOC(=O)C1=C(NC(=S)NC(=O)c2ccccc2)c2ccccc2CC1(C)C | -24.4% |  |
| COc1ccc(CCN2C(=O)C3CC=C(C)CC3C2=O)cc1OC (stereo not drawn) | 20.2% |  |
| Brc1ccc2c(c1)NC(c1cccnc1)=NC(c1ccccc1)=N2 | 25% |  |
| Cn1cnc([N+](=O)[O-])c1Nc1ccccc1O | -11.4% |  |
| O=C(NC(=S)Nc1ccccc1C(=O)O)c1ccc(-c2ccc(Br)cc2)o1 |  | 44.7 µM (active) |
| Cc1ccccc1CN1C[C@@H]2C[C@@H](c3ccc4nsnc4c3)N3CCC[C@@]23C1=O | -29.8% |  |
| C/C=C\C=C\C(=O)N1CC2(CC(c3cccc(NC(=O)/C(C)=C\C)c3)=NO2)C[C@H]1C(N)=O (stereo partly drawn) |  | 50.1 µM (active) |
| Cc1ccccc1CN1CCC(CNC(=O)c2c(C)oc3ncnc(N4CCCCC4)c23)CC1 | 16.4% |  |
| COC(=O)C1=C(C)N(C)C(C)=C(C(=O)OC)C1c1cccc(Br)c1 | 15.4% [at 57.1 µM] |  |
| Cc1ccccc1CN1C[C@@H]2C[C@@H](c3cn(C)nc3-c3ccccc3)N3CCC[C@@]23C1=O |  | 44.7 µM (active) |
| COc1ccc(C(C[N+](=O)[O-])n2nc(C)cc2C)cc1 (stereo not drawn) |  | 8.91 µM (active) |
| N#CCCN1CCN(S(=O)(=O)c2ccc(S(=O)(=O)N3CCCC3)cc2)CC1 | 19.7% [at 57.1 µM] |  |
| CCCN1CCC(=O)N(C(CSc2ccc(C)cc2)Cc2ccccc2)CC1 (stereo not drawn) | -13.5% |  |
| COc1cc(Cl)c(C)cc1NC(=O)CSc1nnc(-c2ccco2)n1CC(C)C |  | 12.6 µM (active) |
| CC1CCCCN1Cc1c(O)ccc2c(=O)c(-c3cccc(Cl)c3)c(C(F)(F)F)oc12 (stereo not drawn) | -4.93% |  |
| COc1ccc(-c2cc(C(F)(F)F)nc(S(C)(=O)=O)n2)cc1OC |  | 17.8 µM (active) |
| Cc1cc(C)nc(NNC2=CC(=O)CC(C)(C)C2)n1 |  | 14.1 µM (active) |
| CCC(=O)Nc1cccc(-c2nc3cc(C)ccc3o2)c1 | 34.9% [at 57.1 µM] |  |
| CC1CCCN(Cc2c(O)ccc3c(=O)c(Oc4ccc(C(C)(C)C)cc4)c(C(F)(F)F)oc23)C1 (stereo not drawn) | 7.62% |  |

From PubChem BioAssay AID588453 (National Center for Advancing Translational Sciences (NCATS), 2011)
